Screening data: PubChem BioAssay, National Center for Advancing Translational Sciences (NCATS)
The list is not random: actives were taken first. Their share in the collection is about 21%.
Pf growth 96h – P. falciparum growth inhibition at 96 hour, primary screen for plastid delayed-death inhibitors | P. falciparum luciferase reporter growth, 96 h | Potency, µM (highest dose often 28.7 µM), usual class: inhibitors | hit rate 6.9% among 320,000
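Cell-based qHTS: luciferase-tagged P. falciparum in erythrocytes (2% hematocrit, 0.05% parasitemia final) incubated with compounds for 96 hours, 37 C, 5% CO2; luciferase detection reagent then added and luminescence measured.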
Cycloheximide cs – counter-screen for Shiga toxin inhibitors: cycloheximide protein synthesis inhibition | cell reporter, cycloheximide protein synthesis inhibition counterscreen | max response, % | hit rate 12% among 300,000; in the data active = max response mostly above about 13%, no sharp cut-off; inactive = mostly below about 14%; note: read at 38.3 µM for the half of the compounds with a filed dose
NS1 inh – inhibitors of influenza NS1 protein function; Potency, µM (doses to about 46.1 µM); hit rate 0.4% among 270,000; AID 2326; calls by dose curve; note: actives are rising curves; nearly all actives have a fitted effect of over 50% in size
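S. cerevisiae expressing influenza A NS1, grown in glucose, washed, then diluted 1:100 into pH 6.0 -URA galactose medium with 23 nl compound. Growth recovery read as OD600; NS1-free strain serves as control.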
Shiga inhibitor – inhibitors of Shiga toxin in Vero cells. Vero cells, Shiga toxin protein synthesis inhibition reporter. inhibition, % at 38.7 µM. hit rate 9.2% among 290,000. AID 2315; in the data active = inhibition mostly above about 28%, no sharp cut-off; inactive = mostly below about 43%
SARS PLP yeast – SARS-CoV PLP inhibition in yeast; S. cerevisiae expressing SARS-CoV PLpro, growth rescue; Potency, µM (doses to about 32.9 µM), actives largely listed as activators; hit rate 0.19% among 330,000; AID 485353; calls by dose curve; note: nearly all actives have a fitted effect of over 55% in size
Pf growth 48h – P. falciparum growth inhibition at 48 hours (one generation). P. falciparum luciferase growth in erythrocytes, 48 h. Potency, µM (highest dose often 28.7 µM), most hits filed as inhibitors. hit rate 5.9% among 310,000
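Compounds are pin-transferred into medium, infected erythrocytes (2% hematocrit, 0.1% parasitemia final) are added, and plates sit one parasite generation at 37 C in 5% CO2. Detection reagent is then added and luminescence measured.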
Large screens that a line does not name were inactive. Unless noted, calls come from the whole dose curve; as a rule, active = well fitted inhibition curve with a large enough effect; inconclusive = small, poorly fitted or top-dose-only effect, or another doubt; inactive = no such curve, though single readings can be large or run the other way.

Cc1oncc1C(=O)Nc1cccc2ccccc12	Pf growth 96h inconclusive
COC(=O)CCN(Cc1cc(OC)ccc1OC)S(=O)(=O)c1ccccc1Br	none (no result: Pf growth 96h, Cycloheximide cs, NS1 inh, Shiga inhibitor, Pf growth 48h)
O=C(CNC(=S)N(Cc1ccccc1)Cc1cccnc1)NC1CCCCC1	Pf growth 96h 9.28µM, Pf growth 48h inconclusive
COc1ccc(-c2cc(-c3n[nH]c(=S)n3-c3ccccc3OC)[nH]n2)cc1	none
O=C(O)[C@@H]1CCCN1	none (no result: Cycloheximide cs, Shiga inhibitor, SARS PLP yeast)
CSc1nncc(-c2ccc(F)c(F)c2)n1	Pf growth 96h inconclusive, Pf growth 48h inconclusive
CC(=O)c1cc(C(=O)c2ccccc2)sc1Nc1ccccc1	Cycloheximide cs 48.2, Shiga inhibitor 61.2
CN(C(=O)c1ccc2ccccc2c1)c1ccccn1	Cycloheximide cs 30.1
COc1ccc(NC(=S)NN2CCN(C)CC2)cc1OC	Pf growth 96h 2.3µM
O=[N+]([O-])c1ccc(SCc2ccco2)cc1N1CCOCC1	Cycloheximide cs 29.2, Shiga inhibitor 54.0, Pf growth 48h inconclusive (no result: NS1 inh)
COc1ccccc1OCC(=O)N/N=C/c1cccc2cccnc12	Pf growth 96h 13µM
COc1cccc(/C=C2\SC(N3CCC(C)CC3)=NC2=O)c1OC	Cycloheximide cs 13, Pf growth 48h inconclusive
Fc1ccc(COc2ccc3ccccc3c2CNc2nn[nH]n2)cc1	Pf growth 48h inconclusive
CC(=O)c1cccc(NC(=S)NC(=O)c2cccc(C)c2)c1	Cycloheximide cs 39.8, Shiga inhibitor 82.9
Brc1ccc(OCc2cn3ccccc3n2)cc1	Cycloheximide cs 36, Shiga inhibitor 73
COc1ccccc1C/C(N)=N/OC(=O)/C=C/c1ccccc1	Pf growth 96h inconclusive, Cycloheximide cs 22, Shiga inhibitor 53, Pf growth 48h inconclusive (no result: NS1 inh)
COC(=O)NC1(C(F)(F)F)C(=O)Nc2c1c(=O)n(C)c(=O)n2C (stereo not drawn)	none
CC1=C(C(=O)Nc2cc(C(=O)NCCCOC(C)C)ccc2C)SCCO1	none
Cc1ccc(CSc2nnc(NC(=O)C3COc4ccccc4O3)s2)cc1 (stereo not drawn)	none
CNCc1ccccc1Sc1ccc(OC)c(OC)c1	none
COc1cccc(N2CCN(C(=O)c3ccc(CS(=O)c4ccc(Cl)cc4)o3)CC2)c1 (stereo not drawn)	Pf growth 96h 13.1µM, Pf growth 48h inconclusive
CC(C)(O)[C@H]1Cc2cc3ccc(=O)oc3cc2O1	Cycloheximide cs 39, Shiga inhibitor 82
Cc1sc2nc3c4ccccc4c(NCc4ccco4)nn3c(=O)c2c1C	Pf growth 96h 5.9µM, Cycloheximide cs 73, Shiga inhibitor 135
CCOc1cc(CNCCO)cc(Br)c1OCc1ccc(Cl)cc1Cl	Pf growth 48h 8.28µM
O=C(Cc1c(F)c(F)c(F)c(F)c1F)Nc1nc(-c2ccccc2)cs1	none
COc1cc(Cl)c(CNC[C@H]2O[C@@H](n3cnc4c(N)ncnc43)[C@H](O)[C@@H]2O)c(Cl)c1O	none (no result: Pf growth 96h, Cycloheximide cs, NS1 inh, Shiga inhibitor, Pf growth 48h)
CCCc1cc(NCCCCO)n2c(nc3ccccc32)c1C#N	Pf growth 96h 3.3µM, Pf growth 48h 9.3µM
CCOC(=O)c1nnn(-c2nonc2N)c1-c1cccc2ccccc12	Pf growth 96h 5.2µM, Pf growth 48h 3.3µM
COc1ccc(-c2ccc(-c3noc(-c4ccc(OC)c(OC)c4)n3)c(OC)n2)cc1	none (no result: Pf growth 96h)
CCCOc1ccc(/C=N/NC(=O)CN2CCCCC2)cc1	Pf growth 48h inconclusive
CCCOc1cccc(-c2cc(C(=O)N/N=C/c3ccccn3)c3ccccc3n2)c1	Pf growth 96h 9.3µM, Cycloheximide cs 21, Shiga inhibitor 42, Pf growth 48h 12µM
Cc1cc(NC(=O)COC(=O)C2CSC3(C)CCC(=O)N23)ccc1Br (stereo not drawn)	none (no result: Pf growth 96h, Cycloheximide cs, NS1 inh, Shiga inhibitor, Pf growth 48h)
CN1C(=O)N(CC(=O)N2CCN(S(=O)(=O)c3ccc4c(c3)CCC4)CC2)C(=O)C12CCCCC2	none (no result: Cycloheximide cs, NS1 inh, Shiga inhibitor)
O=C(CC1(CC(=O)N2CCOCC2)CCCC1)Nc1ccccc1	none (no result: Cycloheximide cs, NS1 inh, Shiga inhibitor)
COc1ccccc1CC(=O)O/N=C(\N)c1ccccn1	Cycloheximide cs 42, Shiga inhibitor 92
COC(=O)c1cc(Nc2cc(C)c3c(O)cccc3n2)cc(C(=O)OC)c1	Pf growth 96h inconclusive, Cycloheximide cs 16.4, Pf growth 48h 9.28µM
COc1cc(CCN2C(=O)c3cccc4cccc(c34)C2=O)c(S(=O)(=O)NCCCO)cc1OC	Pf growth 96h 8.3µM, Pf growth 48h inconclusive
CCCOc1ccc(C(=O)CCNC(Cc2c[nH]c3ccccc23)C(=O)O)cc1 (stereo not drawn)	none
COC(=O)C1=C(N)Oc2cc(C)n(CCCn3ccnc3)c(=O)c2C1c1ccc(Cl)cc1 (stereo not drawn)	Pf growth 96h 4.7µM, Pf growth 48h 3.3µM
COc1cc(Nc2ccccc2Cl)c([N+](=O)[O-])nc1[N+](=O)[O-]	Pf growth 96h 15µM (no result: Pf growth 48h)
Cc1ccc(C)c(NC(=O)CN(C)C(=O)c2cccc(N3C(=O)CCC3=O)c2)c1	none (no result: Cycloheximide cs, NS1 inh, Shiga inhibitor)
CCC(=O)Nc1cccc(-c2cn3ccsc3n2)c1	none (no result: Pf growth 96h)
CC(c1ccccc1)N1CC(C(=O)N2CCN(Cc3ccc(C#N)cc3)CC2)CC1=O (stereo not drawn)	none (no result: Cycloheximide cs, NS1 inh, Shiga inhibitor)
Cc1ccc(S(=O)(=O)Oc2ccc(/C=N/NC(=O)c3nn(C)cc3Cl)cc2)cc1	Pf growth 96h inconclusive, Pf growth 48h inconclusive
CNc1c(NS(=O)(=O)c2cc(OC)ccc2OC)c(=O)oc2ccccc12	Pf growth 48h inconclusive
Cc1ccc(S(=O)(=O)Nc2ccc(-n3c(C)nc4ccccc4c3=O)cc2)cc1	Pf growth 48h inconclusive (no result: Cycloheximide cs, NS1 inh, Shiga inhibitor)
Cc1nc2ccccn2c1C(=O)N/N=C/c1cc(C)n(-c2ccc(Br)cc2)c1C	Pf growth 96h inconclusive, Cycloheximide cs 16, Pf growth 48h inconclusive
COc1ccc(C(=O)CSc2nnc(CNc3ccc(C)cc3C)n2Cc2ccco2)cc1	Pf growth 96h inconclusive, Pf growth 48h inconclusive
COc1ccc(COC(=O)c2ccc(Cl)c(S(=O)(=O)N3CC(C)OC(C)C3)c2)cc1 (stereo not drawn)	Pf growth 96h 6.6µM, Pf growth 48h 4.7µM (no result: Cycloheximide cs, NS1 inh, Shiga inhibitor)
Cc1nn(-c2ccccc2)c2nc(N)c(C#N)c(-c3ccc(C(C)(C)C)cc3)c12	Pf growth 96h 4.65µM, Pf growth 48h inconclusive
O=C(O)c1ccccc1-c1ccccc1C(=O)Nc1cccc(-c2nc3ccccc3o2)c1	none
NNC(=O)CN1C(CN2CCOCC2)=Nc2ccc(Br)cc2C1c1ccccc1 (stereo not drawn)	Pf growth 96h 13.1µM, Pf growth 48h inconclusive
C=CCn1c(SC(C)C(=O)NCc2ccc3c(c2)OCO3)nc2scc(-c3ccccc3)c2c1=O (stereo not drawn)	Pf growth 96h 6.57µM, Pf growth 48h inconclusive
CC(=O)c1cccc(NC(=S)NC(=O)c2ccccc2C)c1	none
Cc1ccc(Nc2nnc(-c3ccccc3N)o2)cc1C	Cycloheximide cs 26.4, Shiga inhibitor 41.2
COc1ccc(/C=C/C(=O)Nc2ccc3c(c2)CCC3)cc1OC	none
CC(C)(C)c1ccc(Cn2nnc3c(=O)[nH]c(C4CCN(C(=O)Cc5cccs5)CC4)nc32)cc1	Pf growth 48h 5.9µM (no result: Pf growth 96h)
